Where “and” joins values, the source holds several entries; their conditions need not be identical. Equal values may be shown once. Inconclusive results are not listed. Calls of active or inactive are those of the source. Calls come from the whole dose curve.

Bile acid receptor (Homo sapiens), sequence (Q96RI1 whole entry, looked up): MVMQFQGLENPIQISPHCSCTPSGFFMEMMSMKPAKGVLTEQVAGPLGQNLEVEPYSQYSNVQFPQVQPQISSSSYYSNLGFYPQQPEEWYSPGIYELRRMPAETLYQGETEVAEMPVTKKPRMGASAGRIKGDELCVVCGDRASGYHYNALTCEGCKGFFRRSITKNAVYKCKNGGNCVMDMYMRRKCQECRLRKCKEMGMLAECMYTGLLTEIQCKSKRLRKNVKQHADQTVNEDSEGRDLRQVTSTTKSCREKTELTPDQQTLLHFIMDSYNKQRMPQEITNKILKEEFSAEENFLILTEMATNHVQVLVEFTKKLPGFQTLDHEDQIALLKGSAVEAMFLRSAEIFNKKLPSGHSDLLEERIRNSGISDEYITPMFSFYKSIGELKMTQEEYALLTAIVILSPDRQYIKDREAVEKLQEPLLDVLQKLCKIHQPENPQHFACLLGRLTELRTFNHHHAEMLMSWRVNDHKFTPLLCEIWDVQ

In one test the target is Bile acid receptor (Homo sapiens) (UniProt Q96RI1). The experiment in a line: qHTS assay for small molecule antagonists of farnesoid X receptor signaling (AID 588526). Note: % is set by controls: 0 for no effect and ±100 for the full control effect. The following applies: HEK293T FXR-UAS-bla, beta-lactamase ratio, antagonist mode; series mostly up to 76.7 µM; activity change, negative = inhibition: at the top concentration. Summed up:
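Concentration-response titrations were fitted to the Hill equation for half-maximal inhibition and maximal response, with data normalised to 50 uM chenodeoxycholic acid and DMSO control wells. Cells: FXR-UAS-bla HEK293T, dialyzed FBS.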
For the molecule `O=P(O)(O)CCCl`, the Potency entry was “inactive”.

On to `CCCCN(CC)C(=O)SCCC`, for which the “activity change, negative = inhibition” value was 3.81% (inactive).

`NS(=O)(=O)C(F)(F)C(F)(F)C(F)(F)C(F)(F)C(F)(F)C(F)(F)C(F)(F)C(F)(F)F`: the “activity change, negative = inhibition” value was -1.41% (inactive).

Take `CCOP(=O)(NC(C)C)Oc1ccc(S(C)=O)c(C)c1` (centres undefined): the “activity change, negative = inhibition” value was 7.11% (inactive).

Regarding `COP(=S)(OC)Oc1nc(Cl)c(Cl)cc1Cl`, the “activity change, negative = inhibition” value was 10.1% (inactive).

On to `CCOP(=O)(O)C(N)=O`, for which the “activity change, negative = inhibition” value was 6.94% (inactive).

On to `COC(=O)c1ccccc1S(=O)(=O)NC(=O)N(C)c1nc(C)nc(OC)n1`, for which the “activity change, negative = inhibition” value was 2.17% (inactive).

Turning to `Clc1ccc(C(Cl)(Cl)Cl)cc1`, the “activity change, negative = inhibition” value was 1.08% (inactive).

For `COCc1cnc(C2=NC(C)(C(C)C)C(=O)N2)c(C(=O)O)c1` (centres undefined), the “activity change, negative = inhibition” value was 2.06% (inactive).

Take `Clc1ccc([C@]2(Cn3cncn3)C[C@H](Br)CO2)c(Cl)c1`: the Potency entry is “inactive”.

Turning to `CCNc1nc(NC(C)(C)C)nc(SC)n1`, the “activity change, negative = inhibition” value was -8.83% (inactive).

For the molecule `CCCCC(CC)COC(=O)Cl` (centres undefined), the “activity change, negative = inhibition” value is -7.32% (inactive).

Take `CC1CCCCC1NC(=O)Nc1ccccc1` (centres undefined): the “activity change, negative = inhibition” value is -5.26% (inactive).

As for `CCOP(=S)(OCC)SCC(=O)NC(C)C`, the “activity change, negative = inhibition” value is 2.28% (inactive).

Take `CCOc1nc(NC)nc(NC(=O)NS(=O)(=O)c2ccccc2C(=O)OC)n1`: the “activity change, negative = inhibition” value was -16.6% (inactive).

`C/C(=N\NC(=O)Nc1cc(F)cc(F)c1)c1ncccc1C(=O)O`: the Potency entry was “inactive”.

Consider `C=CCC1=C(C)[C@@H](OC(=O)[C@@H]2[C@@H](C=C(C)C)C2(C)C)CC1=O`, for which the “activity change, negative = inhibition” value is -27% (inactive).

As to `C=CC(=O)OCCCCCC(C)C`, the “activity change, negative = inhibition” value is 1.44% (inactive).

As to `CCC(C)n1c(=O)[nH]c(C)c(Br)c1=O` (centres undefined), the “activity change, negative = inhibition” value is 5.8% (inactive).

Turning to `COP(=S)(OC)Oc1ccc([N+](=O)[O-])c(C)c1`, the “activity change, negative = inhibition” value was 5.64% (inactive).

Regarding `CCN(CC)C(=O)C(C)Oc1cccc2ccccc12` (centres undefined), the “activity change, negative = inhibition” value is 2.25% (inactive).

With `CCCCC(CC)C(=O)Cl` (centres undefined), the “activity change, negative = inhibition” value was -5.86% (inactive).

For the molecule `CC(Oc1cc(Cl)c(Cl)cc1Cl)C(=O)O` (centres undefined), the “activity change, negative = inhibition” value is 9.12% (inactive).

Regarding `Cc1c(F)c(F)c(COC(=O)C2C(/C=C(\Cl)C(F)(F)F)C2(C)C)c(F)c1F` (centres undefined), the “activity change, negative = inhibition” value was -9.23% (inactive).

Take `Nc1ccc([N+](=O)[O-])cc1Cl`: the “activity change, negative = inhibition” value was -3.11% (inactive).

Consider `CNC(=O)Oc1ccc(N(C)C)c(C)c1`, for which the “activity change, negative = inhibition” value was 2.91% (inactive).

Another test shares this target. The experiment in a line: qHTS assay for small molecule agonists of farnesoid X receptor signaling (AID 588527).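 Note: 0% = vehicle basal and 100% = reference agonist.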 The following applies: HEK293T FXR-UAS-bla, beta-lactamase ratio, 16 h; activation: hits give high values. In outline: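 FXR-UAS-bla HEK293T, 10% dialyzed FBS; cpds up to 92 uM titration, 16 h 37 C; CCF4 dye 2 h RT; fluorescence. Normalized to chenodeoxycholic acid 100 uM (100%) and DMSO (0%); Hill fit gives EC50, efficacy.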
For the molecule `O=S(=O)(c1ccc(O)cc1)c1ccc(O)cc1`, the activation was -2.06% (inactive).

In the case of `COc1ccc(O)c(C(C)(C)C)c1`, the activation is -2.62% (inactive).

For the molecule `O=[N+]([O-])c1ccc(Oc2ccc(C(F)(F)F)cc2[N+](=O)[O-])cc1`, the activation is -1.37% (inactive).

On to `CN(C)P(=O)(N(C)C)N(C)C`, for which the activation was 3.22% (inactive).

Take `CCOc1ccc(C(C)(C)COCc2cccc(Oc3ccccc3)c2)cc1`: the activation is 4.53% (inactive).

As for `O=c1[nH]c2ccccc2c(=O)o1`, the activation is 0.0754% (inactive).

Turning to `COc1ccc(C(O)(c2cncnc2)C2CC2)cc1` (centres undefined), the activation is -0.99% (inactive).

Take `CN(C)c1nc(=O)n(C2CCCCC2)c(=O)n1C`: the activation was -1.35% (inactive).

As to `C=CC1(C)OC(=O)N(c2cc(Cl)cc(Cl)c2)C1=O` (centres undefined), the activation was -2.77% (inactive).

`COC(=O)c1ccccc1CS(=O)(=O)NC(=O)Nc1nc(OC)cc(OC)n1`: the activation is -0.439% (inactive).

For the molecule `CCC[CH2][Sn]([CH2]CCC)([O]C(C)=O)[O]C(C)=O`, the activation was -0.854% (inactive).

Consider `O=P(O)(O)CCCl`, for which the activation is 4.97% (inactive) and -5.97% (inactive).

Take `CCOP(=O)(NC(C)C)Oc1ccc(S(C)=O)c(C)c1` (centres undefined): the activation is -0.691% (inactive).

`COP(=S)(OC)Oc1nc(Cl)c(Cl)cc1Cl`: the activation was 0.351% (inactive).

On to `CCOP(=O)(O)C(N)=O`, for which the activation is 3.28% (inactive).

For `COC(=O)c1ccccc1S(=O)(=O)NC(=O)N(C)c1nc(C)nc(OC)n1`, the activation was 1.44% (inactive).

For the molecule `Clc1ccc(C(Cl)(Cl)Cl)cc1`, the activation is -1.93% (inactive).

With `Clc1ccc([C@]2(Cn3cncn3)C[C@H](Br)CO2)c(Cl)c1`, the activation is 0.21% (inactive) and -0.946% (inactive).

For the molecule `CCNc1nc(NC(C)(C)C)nc(SC)n1`, the activation was 4.27% (inactive).

In the case of `CCCCC(CC)COC(=O)Cl` (centres undefined), the activation is 1.19% (inactive).

As for `CC1CCCCC1NC(=O)Nc1ccccc1` (centres undefined), the activation was 2% (inactive).

`CCOc1nc(NC)nc(NC(=O)NS(=O)(=O)c2ccccc2C(=O)OC)n1`: the activation was -2.84% (inactive).

For the molecule `C/C(=N\NC(=O)Nc1cc(F)cc(F)c1)c1ncccc1C(=O)O`, the activation was -2.37% (inactive) and 0.898% (inactive).

As for `C=CCC1=C(C)[C@@H](OC(=O)[C@@H]2[C@@H](C=C(C)C)C2(C)C)CC1=O`, the activation is 1.33% (inactive).

As for `C=CC(=O)OCCCCCC(C)C`, the activation is 1.09% (inactive).

Take `CCC(C)n1c(=O)[nH]c(C)c(Br)c1=O` (centres undefined): the activation is 2.99% (inactive).

On to `COP(=S)(OC)Oc1ccc([N+](=O)[O-])c(C)c1`, for which the activation was 2.17% (inactive).

With `CCN(CC)C(=O)C(C)Oc1cccc2ccccc12` (centres undefined), the activation is -1.49% (inactive).

With `CCCCC(CC)C(=O)Cl` (centres undefined), the activation is -2.28% (inactive).

For the molecule `CC(Oc1cc(Cl)c(Cl)cc1Cl)C(=O)O` (centres undefined), the activation was -3.32% (inactive).

Take `Cc1c(F)c(F)c(COC(=O)C2C(/C=C(\Cl)C(F)(F)F)C2(C)C)c(F)c1F` (centres undefined): the activation was 0.0589% (inactive).

In the case of `Nc1ccc([N+](=O)[O-])cc1Cl`, the activation is -2.5% (inactive).

Consider `CNC(=O)Oc1ccc(N(C)C)c(C)c1`, for which the activation is 0.727% (inactive).

The record behind these values is PubChem BioAssay (NCATS).
